# Results taken from PMC7862700, “An all-to-all approach to the identification of sequence-specific readers for epigenetic DNA modifications on cytosine”.
# Columns and labels:
# Assay in all cases: DAPPL (digital affinity profiling via proximity ligation, sequencing); 10 mM Tris-HCl pH 7.5, 50 mM NaCl, 1 mM DTT, 4% glycerol, room temperature, 30 min; GST-TFs on glutathione beads, 16-mer random dsDNA library, 0.1% formaldehyde crosslink after washing; high values mean tight binding
# FEV = molecular target: T1, FEV (Homo sapiens, UniProt Q99581 1-238); settings: protein: recombinant; tags: N-terminal GST; dsDNA, one strand shown
# T1 sequence: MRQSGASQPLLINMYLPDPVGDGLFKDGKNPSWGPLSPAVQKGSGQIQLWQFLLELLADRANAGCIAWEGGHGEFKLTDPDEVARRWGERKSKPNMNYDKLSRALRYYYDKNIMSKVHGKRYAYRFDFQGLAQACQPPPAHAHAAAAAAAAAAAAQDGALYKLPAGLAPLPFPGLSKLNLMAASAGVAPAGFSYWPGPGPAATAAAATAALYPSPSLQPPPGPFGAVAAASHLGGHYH
# Summary of the method: (§1)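 Human transcription factors fused to GST were expressed in yeast, captured on glutathione beads, given DNA barcodes and pooled with a GST-only negative control. Pools were incubated with 200 nmole of a 16-mer random double-stranded DNA library in Tris/NaCl/DTT/glycerol buffer at room temperature for 30 min. They were then washed, crosslinked with 0.1% formaldehyde, proximity-ligated (BsaI/T4 ligase, 1 h, 37 °C), PCR-amplified and sequenced on an Illumina NextSeq500. Binding signal is each 6-mer's read frequency for a factor divided by its frequency for the GST control.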
# ETV5 = ETV5 (Homo sapiens, UniProt P41161 1-510); settings: protein: recombinant; tags: N-terminal GST; dsDNA, one strand shown
# Summary of the method: as §1
# HSF1 = HSF1 (Homo sapiens, UniProt Q00613 1-529); settings: protein: recombinant; tags: N-terminal GST; chain copies: 3; dsDNA, one strand shown
# Summary of the method: as §1
# SPIC = molecular target: T2, SPIC (Homo sapiens, UniProt Q8N5J4 1-248); settings: protein: recombinant; tags: N-terminal GST; dsDNA, one strand shown
# T2 sequence: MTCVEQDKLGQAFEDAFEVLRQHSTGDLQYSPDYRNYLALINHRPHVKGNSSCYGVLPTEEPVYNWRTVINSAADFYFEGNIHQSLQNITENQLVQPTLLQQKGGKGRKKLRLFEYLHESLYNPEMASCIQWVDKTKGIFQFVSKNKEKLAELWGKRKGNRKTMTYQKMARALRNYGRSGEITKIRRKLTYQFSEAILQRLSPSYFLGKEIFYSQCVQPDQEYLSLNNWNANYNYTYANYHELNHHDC
# Summary of the method: as §1
# ELF4 = ELF4 (Homo sapiens, UniProt Q99607 1-663); settings: protein: recombinant; tags: N-terminal GST; dsDNA, one strand shown
# Summary of the method: as §1
# ELK4 = molecular target: T3, ELK4 (Homo sapiens, UniProt P28324-2 1-405); settings: protein: recombinant; tags: N-terminal GST; dsDNA, one strand shown
# T3 sequence: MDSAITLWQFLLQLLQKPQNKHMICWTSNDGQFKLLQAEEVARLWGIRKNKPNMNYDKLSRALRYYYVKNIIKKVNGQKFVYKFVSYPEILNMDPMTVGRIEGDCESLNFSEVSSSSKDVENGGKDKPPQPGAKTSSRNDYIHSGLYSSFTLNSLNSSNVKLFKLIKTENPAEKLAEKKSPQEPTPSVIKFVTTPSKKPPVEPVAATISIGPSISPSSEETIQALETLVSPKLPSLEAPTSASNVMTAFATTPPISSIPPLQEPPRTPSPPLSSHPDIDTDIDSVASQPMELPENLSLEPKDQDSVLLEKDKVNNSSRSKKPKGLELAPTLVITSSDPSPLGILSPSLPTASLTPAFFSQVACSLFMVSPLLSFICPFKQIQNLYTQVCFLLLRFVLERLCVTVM
# Summary of the method: as §1
# ETV2 = molecular target: T4, ETV2 (Homo sapiens, UniProt O00321 1-342); settings: protein: recombinant; tags: N-terminal GST; dsDNA, one strand shown
# T4 sequence: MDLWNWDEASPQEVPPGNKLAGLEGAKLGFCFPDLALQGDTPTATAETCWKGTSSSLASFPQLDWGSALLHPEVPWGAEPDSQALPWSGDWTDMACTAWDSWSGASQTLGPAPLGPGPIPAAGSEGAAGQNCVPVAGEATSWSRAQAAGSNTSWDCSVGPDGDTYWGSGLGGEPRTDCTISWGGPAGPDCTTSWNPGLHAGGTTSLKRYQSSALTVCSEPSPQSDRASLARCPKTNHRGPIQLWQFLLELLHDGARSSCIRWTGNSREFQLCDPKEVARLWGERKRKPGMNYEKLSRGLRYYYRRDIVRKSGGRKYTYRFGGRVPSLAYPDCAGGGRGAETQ
# Summary of the method: as §1
# ELF3 = molecular target: T5, ELF3 (Homo sapiens, UniProt P78545 1-371); settings: protein: recombinant; tags: N-terminal GST; dsDNA, one strand shown
# T5 sequence: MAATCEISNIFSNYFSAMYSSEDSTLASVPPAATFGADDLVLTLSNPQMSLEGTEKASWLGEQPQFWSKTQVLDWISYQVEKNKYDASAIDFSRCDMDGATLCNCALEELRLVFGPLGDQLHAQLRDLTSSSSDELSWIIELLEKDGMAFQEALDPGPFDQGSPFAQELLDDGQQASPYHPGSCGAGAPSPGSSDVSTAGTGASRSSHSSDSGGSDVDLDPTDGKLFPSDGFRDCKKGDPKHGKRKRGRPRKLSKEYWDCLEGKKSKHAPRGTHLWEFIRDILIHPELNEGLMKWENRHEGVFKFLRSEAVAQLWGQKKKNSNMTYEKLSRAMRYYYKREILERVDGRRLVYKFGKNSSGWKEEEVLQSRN
# Summary of the method: as §1
# CRX = CRX (Homo sapiens, UniProt O43186 1-299); settings: protein: recombinant; tags: N-terminal GST; dsDNA, one strand shown
# Summary of the method: as §1
# ETV1 = ETV1 (Homo sapiens, UniProt P50549 1-477); settings: protein: recombinant; tags: N-terminal GST; dsDNA, one strand shown
# Summary of the method: as §1
# Sequence of CRX (O43186 whole entry): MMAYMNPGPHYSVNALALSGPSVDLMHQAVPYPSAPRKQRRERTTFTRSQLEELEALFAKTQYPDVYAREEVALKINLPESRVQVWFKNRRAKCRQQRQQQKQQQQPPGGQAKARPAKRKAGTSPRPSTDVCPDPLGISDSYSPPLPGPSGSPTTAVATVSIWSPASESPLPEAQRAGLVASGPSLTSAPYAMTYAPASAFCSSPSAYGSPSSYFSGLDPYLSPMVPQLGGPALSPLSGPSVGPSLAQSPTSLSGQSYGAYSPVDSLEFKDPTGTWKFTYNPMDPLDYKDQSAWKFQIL
# Sequence of ETV5 (P41161 whole entry): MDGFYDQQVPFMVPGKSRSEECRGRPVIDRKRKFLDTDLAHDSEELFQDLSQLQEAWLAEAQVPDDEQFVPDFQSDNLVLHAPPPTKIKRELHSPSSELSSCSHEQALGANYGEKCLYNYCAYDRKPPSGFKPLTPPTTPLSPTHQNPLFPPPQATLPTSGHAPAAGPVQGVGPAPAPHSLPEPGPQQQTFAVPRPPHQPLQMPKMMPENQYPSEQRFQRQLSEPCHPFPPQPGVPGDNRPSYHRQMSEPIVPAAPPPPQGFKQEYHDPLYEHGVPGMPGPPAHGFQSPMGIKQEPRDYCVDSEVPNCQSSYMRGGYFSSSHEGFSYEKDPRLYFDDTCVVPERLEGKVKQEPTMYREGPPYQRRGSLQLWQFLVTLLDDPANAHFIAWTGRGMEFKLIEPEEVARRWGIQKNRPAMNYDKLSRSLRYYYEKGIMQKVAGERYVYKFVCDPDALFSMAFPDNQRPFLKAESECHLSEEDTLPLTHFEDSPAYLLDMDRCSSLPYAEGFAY
# Sequence of ELF4 (Q99607 whole entry): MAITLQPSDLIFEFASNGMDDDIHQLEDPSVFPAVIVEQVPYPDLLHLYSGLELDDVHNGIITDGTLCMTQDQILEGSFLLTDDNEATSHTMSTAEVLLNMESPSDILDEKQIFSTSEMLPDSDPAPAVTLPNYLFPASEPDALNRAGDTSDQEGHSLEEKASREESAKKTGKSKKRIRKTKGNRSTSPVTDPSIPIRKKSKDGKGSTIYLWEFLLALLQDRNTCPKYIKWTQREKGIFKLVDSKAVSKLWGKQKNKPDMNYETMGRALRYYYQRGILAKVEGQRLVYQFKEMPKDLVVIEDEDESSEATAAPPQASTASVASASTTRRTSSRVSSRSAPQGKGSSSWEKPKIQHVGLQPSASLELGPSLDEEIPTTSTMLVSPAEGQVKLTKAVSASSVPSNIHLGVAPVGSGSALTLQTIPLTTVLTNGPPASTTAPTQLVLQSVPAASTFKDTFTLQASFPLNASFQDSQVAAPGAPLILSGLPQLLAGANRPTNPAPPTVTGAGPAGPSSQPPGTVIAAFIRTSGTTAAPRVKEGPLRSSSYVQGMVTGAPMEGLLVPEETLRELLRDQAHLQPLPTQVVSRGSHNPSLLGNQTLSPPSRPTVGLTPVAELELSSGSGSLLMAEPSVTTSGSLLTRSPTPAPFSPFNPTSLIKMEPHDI
# Sequence of HSF1 (Q00613 whole entry): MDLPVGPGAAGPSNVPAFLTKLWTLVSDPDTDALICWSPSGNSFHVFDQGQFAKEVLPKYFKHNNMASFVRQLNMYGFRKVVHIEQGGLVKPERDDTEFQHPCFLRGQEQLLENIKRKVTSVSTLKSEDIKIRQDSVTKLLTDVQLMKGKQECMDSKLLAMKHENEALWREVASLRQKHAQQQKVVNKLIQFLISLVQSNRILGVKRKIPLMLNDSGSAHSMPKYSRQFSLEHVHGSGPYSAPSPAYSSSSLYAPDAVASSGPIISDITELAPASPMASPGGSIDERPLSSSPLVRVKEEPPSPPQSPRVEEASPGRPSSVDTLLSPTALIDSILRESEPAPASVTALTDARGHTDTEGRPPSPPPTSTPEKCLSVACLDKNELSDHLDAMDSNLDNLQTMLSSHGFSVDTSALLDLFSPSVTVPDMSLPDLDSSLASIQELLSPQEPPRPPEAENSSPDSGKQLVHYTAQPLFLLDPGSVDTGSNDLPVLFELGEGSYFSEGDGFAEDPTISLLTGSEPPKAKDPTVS
# Sequence of ETV1 (P50549 whole entry): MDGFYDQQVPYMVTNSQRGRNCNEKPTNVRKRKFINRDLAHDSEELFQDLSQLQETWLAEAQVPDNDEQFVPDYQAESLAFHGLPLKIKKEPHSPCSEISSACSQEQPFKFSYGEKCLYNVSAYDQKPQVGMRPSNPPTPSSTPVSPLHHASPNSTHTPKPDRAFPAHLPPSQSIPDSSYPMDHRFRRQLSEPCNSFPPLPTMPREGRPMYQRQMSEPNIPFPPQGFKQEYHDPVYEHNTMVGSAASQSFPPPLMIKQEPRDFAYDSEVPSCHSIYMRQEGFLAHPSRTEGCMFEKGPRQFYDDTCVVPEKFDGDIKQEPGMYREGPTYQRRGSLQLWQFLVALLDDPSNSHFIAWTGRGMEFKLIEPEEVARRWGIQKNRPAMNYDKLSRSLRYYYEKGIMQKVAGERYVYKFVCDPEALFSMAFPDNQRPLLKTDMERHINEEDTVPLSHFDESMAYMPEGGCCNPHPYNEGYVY
sequence,measurement,setting,value
TACCTC,binding signal,FEV,"1.22 fold enrichment (6-mer frequency, TF over GST control)"
same,binding signal,ETV5,"1.14 fold enrichment (6-mer frequency, TF over GST control)"
same,binding signal,HSF1,"1.07 fold enrichment (6-mer frequency, TF over GST control)"
same,binding signal,SPIC,"1.4 fold enrichment (6-mer frequency, TF over GST control)"
same,binding signal,ELF4,"1.21 fold enrichment (6-mer frequency, TF over GST control)"
same,binding signal,ELK4,"1.36 fold enrichment (6-mer frequency, TF over GST control)"
same,binding signal,ETV2,"1.24 fold enrichment (6-mer frequency, TF over GST control)"
same,binding signal,ELF3,"1.27 fold enrichment (6-mer frequency, TF over GST control)"
same,binding signal,CRX,"1.19 fold enrichment (6-mer frequency, TF over GST control)"
same,binding signal,ETV1,"1.29 fold enrichment (6-mer frequency, TF over GST control)"
